Compound activity deposited in PubChem by National Center for Advancing Translational Sciences (NCATS).
Lassa entry inh – blocks Lassa virus binding to or entry into cells; Lassa virus pseudotype entry inhibition, cell reporter; Potency, µM (doses to about 37.9 µM), for the others: at the top dose activity change, negative = inhibition, usual class: inhibitors; 300,000 compounds, 1.2% hits; AID 540256; calls by dose curve; tested in HEK293 cells; note: potency is the fitted concentration of half-maximal effect; nearly all actives have a fitted effect of over 50% in size
Marburg entry inh – inhibitors of Marburg virus binding or cell entry | Marburg virus pseudotyped entry inhibition, cell reporter | Potency, µM (series often up to 37.8 µM), for inactives: at the highest dose activity change, negative = inhibition, usual class: inhibitors | 300,000 compounds, 1.8% hits | AID 540276; calls by dose curve; tested in HEK293 cells; note: potency is the fitted concentration of half-maximal effect
VACV mCherry inh – inhibitors of vaccinia virus infection (mCherry reporter signal); Vaccinia virus mCherry reporter infection, fluorescence; Potency, µM (titrated, usually from 36.5 µM), inactives show at the top dose activity change, negative = inhibition, actives largely listed as inhibitors; 310,000 compounds, 0.63% hits; AID 720579; calls by dose curve; tested in A549 cells; note: potency is the fitted concentration of half-maximal effect; nearly all actives have a fitted effect of over 35% in size
FMDV antiviral – foot and mouth disease virus antiviral activity. FMDV antiviral cell-based qHTS. Potency, µM (titrated, usually from 57.9 µM), without a hit: at the top dose activity change, negative = inhibition, usual class: inhibitors. 410,000 compounds, 1.2% hits. AID 1159524; calls by dose curve; tested in HEK293T cells; note: read-out not given here; potency is the fitted concentration of half-maximal effect; nearly all actives have a fitted effect of over 45% in size
HCMV antiviral – blocks human cytomegalovirus replication | activity change, negative = inhibition, % at 57.5 µM | HFF cells, HCMV-luciferase reporter, 72 h; stronger effect = lower value | 410,000 compounds, 4.5% hits; in the data active = activity change below about -60%; inconclusive = no clear call, values can overlap the other calls; inactive = above about -39%
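After 16 h attachment at 37C, HFF cells received test compound and HCMV-luciferase (1 PFU/cell); reporter luminescence read 72 h later, data normalized against buffer-only and known inhibitor Salinomycin.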
Vaccinia Venus – inhibitors of vaccinia virus (Venus reporter) | Vaccinia virus Venus reporter expression, fluorescence | Potency, µM (highest dose often 36.5 µM), for inactives: top-dose activity change, negative = inhibition, hits mostly inhibitors | 330,000 compounds, 0.46% hits; calls by dose curve; tested in A549 cells; note: potency is the fitted concentration of half-maximal effect; nearly all actives have a fitted effect of over 30% in size
Numbers without * were called inactive; ! = a repeat was not active; [ ] = remark or other dose. In the library only some 6.5% were active in any assay of this set; here they are far more common. % is set by controls: 0 for no effect and ±100 for the full control effect.

OC(COCCOc1ccc(Br)cc1)CN1CCN(Cc2ccccc2)CC1 (configuration not stated) was read as Lassa entry inh inconclusive, Marburg entry inh inconclusive, VACV mCherry inh inconclusive, FMDV antiviral inconclusive, HCMV antiviral -101* and Vaccinia Venus -27%.
`COC(=O)c1ccccc1-c1ccc(/C=N/Nc2nc(N3CCCC3)nc(N3CCCC3)n2)o1` gave Lassa entry inh inconclusive, Marburg entry inh inconclusive, VACV mCherry inh -19%, FMDV antiviral 22µM*, HCMV antiviral -7 and Vaccinia Venus -29%.
For FC(F)(F)c1cccc(N2CCN(C(=S)NCC3CCCO3)CC2)c1 (configuration not stated) the results were Lassa entry inh inconclusive, Marburg entry inh inconclusive, VACV mCherry inh -26%, FMDV antiviral inconclusive, HCMV antiviral -65* and Vaccinia Venus -23%.
For O=c1cc(N2CCCCC2)c(-c2ccccc2)nn1Cc1c(Cl)cccc1Cl the results were Lassa entry inh 13µM*, Marburg entry inh inconclusive, VACV mCherry inh inconclusive, FMDV antiviral inconclusive, HCMV antiviral inconclusive and Vaccinia Venus inconclusive.
Screening Cc1ccc(NC(=O)c2oc3ccc(S(=O)(=O)N4CCCCCC4)cc3c2C)c(C)c1 returned Lassa entry inh -2%[46.1 µM], VACV mCherry inh -24%, FMDV antiviral -25%, HCMV antiviral 13 and Vaccinia Venus -7%.
`O=S(=O)(/C=C/C=C/S(=O)(=O)c1ccccc1)c1ccccc1` gave Lassa entry inh 1µM*, Marburg entry inh inconclusive, VACV mCherry inh inconclusive, FMDV antiviral 7.9µM*, HCMV antiviral -78* and Vaccinia Venus 14µM*.
For Cc1nn(Cc2c(Cl)cccc2Cl)c(C)c1NC(=O)c1sc2ccccc2c1Cl the results were Lassa entry inh -31%, Marburg entry inh inconclusive, VACV mCherry inh inconclusive, FMDV antiviral 0%, HCMV antiviral -85* and Vaccinia Venus -24%.
`NNC(=O)c1cccc(COc2ccc3c(c2)CCC3)c1` gave Lassa entry inh 2.1µM*, Marburg entry inh inconclusive, VACV mCherry inh -20%, FMDV antiviral 13µM*, HCMV antiviral 65 and Vaccinia Venus -20%.
For COc1ccc(CN2COc3ccc4c(-c5ccc(OC)cc5)cc(=O)oc4c3C2)cc1 the results were Lassa entry inh 8%[46.1 µM], Marburg entry inh -22%[46.1 µM], VACV mCherry inh -27%, FMDV antiviral -12%, HCMV antiviral inconclusive and Vaccinia Venus -17%.
Screening CCOc1ccccc1NC(=O)c1nn(-c2ccc(C)cc2)c(=O)n(C)c1=O returned Lassa entry inh 13%[46.1 µM], VACV mCherry inh -18%, FMDV antiviral 3%, HCMV antiviral 10 and Vaccinia Venus -16%.
`O=C(Nc1cccc(NC(=O)c2ccc(Br)o2)c1)c1ccccc1` gave Lassa entry inh 3%, Marburg entry inh 21%, VACV mCherry inh -12%, FMDV antiviral 38%, HCMV antiviral -11 and Vaccinia Venus -6%.
Screening NCC(O)C1CCCCCCC1 (configuration not stated) returned Lassa entry inh 3% and Marburg entry inh 7.1µM*!.
CCc1ccc(S(=O)(=O)N(C(=O)c2ccncc2)c2ccc3oc(C)c(C(=O)OC)c3c2)cc1 was read as Lassa entry inh inconclusive, Marburg entry inh inconclusive, VACV mCherry inh -21%[7.34 µM], FMDV antiviral -5%, HCMV antiviral -64* and Vaccinia Venus -21%[7.34 µM].
`C=C1C(=O)OC2CC1C(O)CC(C)=CCCC(C)=CC(O)CC2C` (configuration not stated) gave Lassa entry inh inconclusive, Marburg entry inh 4µM*, VACV mCherry inh inconclusive, FMDV antiviral 7.9µM*, HCMV antiviral -34 and Vaccinia Venus 11µM*.
`CCOC(=O)CSC1=NC(=O)/C(=C/c2ccc(Br)cc2)S1` gave Lassa entry inh 5%, Marburg entry inh 8%[46.1 µM], VACV mCherry inh -2%, FMDV antiviral 25µM*, HCMV antiviral -29 and Vaccinia Venus -13%.
Screening CCC[C@H]1[C@@H](NS(=O)(=O)c2cc(Cl)cc(Cl)c2)CC[C@@]23CCCN2C(=O)CCC[C@@H]13 returned HCMV antiviral 2.
Screening C[n+]1ccc(/C=C/c2ccc3ccccc3c2)cc1 returned VACV mCherry inh inconclusive, FMDV antiviral -2% and Vaccinia Venus inconclusive.
Screening COc1cccc(C(=O)Nc2ccc3nc(SCC(=O)N4CCOCC4)sc3c2)c1 returned Lassa entry inh 4%[46.1 µM], Marburg entry inh inconclusive, VACV mCherry inh -15%, FMDV antiviral 0%, HCMV antiviral 25 and Vaccinia Venus -19%.
Screening Cc1ccc(NC(=O)CSC2=Nc3ccccc3C3=NC(Cc4ccccc4)C(=O)N23)cc1C (configuration not stated) returned Lassa entry inh inconclusive, VACV mCherry inh -9%, FMDV antiviral 11%, HCMV antiviral inconclusive and Vaccinia Venus -22%.
For CCOC(=O)c1cc(OCc2csc(-c3ccccc3)n2)cc(C(=O)OCC)c1 the results were VACV mCherry inh -8% and Vaccinia Venus -11%.
CCC(N)C(O)c1ccc(O)c(O)c1 (configuration not stated) was read as VACV mCherry inh -5%, FMDV antiviral -8% and Vaccinia Venus -5%.
Screening O=C(N/N=C/c1ccc([N+](=O)[O-])cc1)c1cccc2cc[nH]c12 returned Lassa entry inh 0%, Marburg entry inh 13%, FMDV antiviral -4% and HCMV antiviral -5.
For CCOC(=O)c1c(C)oc2c1c(C=NCc1ccccn1)c(O)c1ccccc12 the results were Lassa entry inh 14µM*, Marburg entry inh inconclusive, VACV mCherry inh -4%, FMDV antiviral -22%, HCMV antiviral -32 and Vaccinia Venus -10%.
Screening Cc1nc(N2CCC(C)CC2)c2c(C)c(C(=O)Nc3cccc(C(F)(F)F)c3)sc2n1 returned Lassa entry inh -11%, Marburg entry inh inconclusive, VACV mCherry inh inactive, FMDV antiviral inconclusive, HCMV antiviral 11 and Vaccinia Venus -23%.
For CC(C)OCCCNC(=O)CN1C(=O)c2cccnc2Sc2ccccc21 the results were Lassa entry inh -3%[46.1 µM], VACV mCherry inh 3%, FMDV antiviral -17%, HCMV antiviral 10 and Vaccinia Venus -2%.
CCc1ccc(NC(=O)c2cnn(-c3ccccc3)c2-n2cccc2)cc1 was read as Lassa entry inh -38%[46.1 µM], Marburg entry inh inconclusive, VACV mCherry inh -12%, FMDV antiviral -28%, HCMV antiviral -29 and Vaccinia Venus -12%.
For Nc1[nH]nc2nc(NCc3ccccc3)c3c(c12)CCN(Cc1ccccc1)C3 the results were Lassa entry inh 13µM*, Marburg entry inh inconclusive, VACV mCherry inh -19%, FMDV antiviral -22%, HCMV antiviral 1 and Vaccinia Venus 0%.
Screening COc1ccc(-n2cnc3ccccc32)cc1 returned Lassa entry inh inconclusive, Marburg entry inh inconclusive, VACV mCherry inh -18%, HCMV antiviral -74* and Vaccinia Venus 0%.
COc1cc2c(cc1OC)C(C)N(C(=O)Nc1cc(C)cc(C)c1)CC2 (configuration not stated) was read as FMDV antiviral -17% and HCMV antiviral -37.
`CC(C)NS(=O)(=O)c1ccc(OCC(=O)N2CCN(c3ccccc3)CC2)cc1` gave Lassa entry inh -1%[46.1 µM], Marburg entry inh -2%[46.1 µM], VACV mCherry inh inactive, FMDV antiviral -1%, HCMV antiviral -5 and Vaccinia Venus -12%.
